Assay outcomes: PubChem, several laboratories
hgDAF-12 ag – hgDAF-12 agonism, primary luciferase screen; HEK293 GAL4-hgDAF12 UAS-luciferase reporter, agonist luminescence; normalized to butyrate control; activation, % at 6.8 µM; hit rate 1.8% among 370,000; AID 687014;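 active = activation above a cutoff set at the mean of all screened compounds plus 3 SD, cut at about 10% in these data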
Wnt bcat act – activators of Wnt/beta-catenin signaling | activation, % at 9.35 µM | Wnt/beta-catenin reporter cell assay, activator, plate reader | AID 743398 | hit rate 1.2% among 300,000; in the data active = activation above about 30%, passing the limit was not always enough; inconclusive = no clear call, values can overlap the other calls
DAX1 StAR inh – blocks DAX1 repression of SF-1 activated StAR promoter; inhibition, % at 6.8 µM; AID 652010; hit rate 1.1% among 370,000; HEK293T StAR-luciferase reporter, SF-1/DAX-1 repression relief;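 active = inhibition above the mean over all tested compounds plus 3 SD, cut at about 3.6% in these data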;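 note: higher inhibition means more luminescence from relief of DAX-1 repression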
hcDAF-12 act – activators of H. contortus DAF-12 nuclear receptor. HEK293 hcDAF-12 lit1-tk-luc reporter, luminescence; 0% DMSO, 100% Δ7-dafachronic acid. activation, % at 6.8 µM. hit rate 1.4% among 370,000. AID 652067;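 active = activation above the mean of all tested compounds plus 3 SD, cut at about 5.5% in these data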
esBAF inh – SWI/SNF esBAF complex inhibition; mouse ES cells, Bmi1-luciferase knock-in reporter, 24 h; 100% = twice the neutral-well signal; AID 602393; reporter increase, % at 12.5 µM; hit rate 2% among 350,000; in the data active = activation above about 40%; inconclusive = no clear call, values can overlap the other calls;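 note: a rise in the Bmi1 reporter signal indicates esBAF inhibition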
ssDAF12 agonist – activates DAF-12 receptor from parasite S. stercoralis. hit rate 1% among 370,000. HEK293 ssDAF-12/GRIP1 lit1-tk-luc reporter, luminescence; % of 3 µM dafachronic acid response. AID 652126. activation, % at 6.8 µM;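 active = activation above the mean over all tested compounds plus 3 SD, cut at about 0.9% in these data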
LXR ag – activates human LXR-beta, counter-screen for hcDAF-12 agonists. shares compounds with hcDAF-12 act. HEK293 Gal4-LXR tk-luc reporter, luminescence, 24 h; normalized: DMSO 0%, positive control 100%. activation, % at 6.8 µM. 3,400 tested, under 10 active;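 active = mean percent activation of the reporter above a cutoff set as the average over tested compounds plus their standard deviation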
Target sequence (P55055 whole entry, looked up, the tested form may be a part): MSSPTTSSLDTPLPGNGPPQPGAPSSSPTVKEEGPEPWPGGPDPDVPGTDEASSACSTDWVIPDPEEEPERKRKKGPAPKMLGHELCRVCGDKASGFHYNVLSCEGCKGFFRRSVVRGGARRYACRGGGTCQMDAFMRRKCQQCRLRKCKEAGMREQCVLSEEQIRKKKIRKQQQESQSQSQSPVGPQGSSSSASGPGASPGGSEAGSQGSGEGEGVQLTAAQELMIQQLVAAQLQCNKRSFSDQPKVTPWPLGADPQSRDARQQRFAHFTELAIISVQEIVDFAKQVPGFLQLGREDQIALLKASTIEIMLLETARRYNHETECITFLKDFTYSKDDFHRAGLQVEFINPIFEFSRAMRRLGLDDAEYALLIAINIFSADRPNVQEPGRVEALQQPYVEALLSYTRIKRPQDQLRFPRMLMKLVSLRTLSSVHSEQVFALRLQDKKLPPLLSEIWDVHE
hcDAF12 conf – hcDAF-12 agonism, confirmation assay | activation, % at 6.8 µM | shares compounds with hcDAF-12 act | AID 743032 | HEK293 hcDAF-12 lit1-tk-luc reporter, luminescence; % of Δ7-dafachronic acid response | hit rate 61% among 3,400;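 active = mean activation across triplicate tests above the threshold derived from the earlier primary screen, cut at about 5.5% in these data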
hgDAF12 ag – confirmation of H. glycines DAF-12 agonists; activation, % at 6.8 µM; hit rate 80% among 3,300; HEK293 GAL4-hgDAF12 luciferase reporter, agonist mode; percent of butyrate response; shares compounds with hgDAF-12 ag;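 active = mean activation over triplicate wells above the hit cutoff derived from the earlier primary screen, cut at about 11% in these data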
LXRb DAF12 ctr – counter-screen for DAF-12 agonists: agonists of human LXR-beta; 3,300 tested, under 10 active; shares compounds with hgDAF-12 ag; AID 743051; HEK293 Gal4-LXR luciferase reporter, 24 h; activation, % at 6.8 µM;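 active = mean activation of the triplicate above a set limit carried over from the primary screen, none filed active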
A number is an active result; . = inactive; ? = inconclusive; / = not tested or not shown. Compounds with a hit are over-represented: about 4.2% of the library has one in this group of screens.

SMILES | hgDAF-12 ag | Wnt bcat act | DAX1 StAR inh | hcDAF-12 act | esBAF inh | ssDAF12 agonist | LXR ag | hcDAF12 conf | hgDAF12 ag | LXRb DAF12 ctr
O=C(C[C@@H]1C=C[C@H](NC(=O)C2CCC2)[C@H](CO)O1)NC1CCC1 | / | / | / | / | . | / | / | / | / | /
O=C(N=Nc1c(O)[nH]c2ccccc12)c1ccco1 | 19 | . | . | 9.8 | . | . | . | 10 | 17 | .
COc1cccc(N=c2oc3ccccc3cc2-c2nc3ccccc3[nH]2)c1 | 16 | 47 | . | 15 | . | 2.6 | . | 6.7 | 19 | .
N#Cc1ccc(C(=O)Nc2ccc3ccccc3c2)cc1 | 20 | . | . | 7.9 | . | . | . | . | 22 | .
COc1ccc(S(=O)(=O)Nc2ccc3c(c2)CC(=O)N([C@@H](C)CO)C[C@H](C)[C@@H](CN(C)S(C)(=O)=O)O3)cc1 | / | / | / | / | . | / | / | / | / | /
O=C(C[C@@H]1C=C[C@H](NC(=O)Nc2ccc(C(F)(F)F)cc2)[C@@H](CO)O1)NCCN1CCCC1 | / | / | / | / | . | / | / | / | / | /
CCCc1nc2c3ccccc3ccn2c1Cc1ccccc1 | 23 | 33 | 4.1 | 7.0 | 52 | 1.3 | . | 12 | 16 | .
COc1cc(/C=C/C(=O)O)cc(OC)c1 | / | / | / | / | . | / | / | / | / | /
O=C(Nc1ccc2cn[nH]c2c1)c1ccccc1F | 14 | . | 3.9 | 7.8 | / | . | . | . | 16 | .
CCOc1ncccc1C(=O)Nc1nc(SC)ns1 | 14 | . | . | 6.9 | . | . | . | 6.1 | 11 | .
CCN(CC)S(=O)(=O)c1ccc(-c2nnc(SCC(C)=O)o2)cc1 | . | . | . | . | . | . | / | / | / | /
Cc1ccnc(N/C=C/C(=O)c2ccc(Br)cc2)c1 | 18 | 39 | . | 9.0 | . | . | . | 7.2 | 21 | .
COc1ccc(S(=O)(=O)Nc2ccc3c(c2)OC[C@@H](C)N(C)C[C@@H](C)[C@H](OC)CN(C)C3=O)cc1 | / | / | / | / | . | / | / | / | / | /
Cc1cccc(NC(=S)c2nc3ccccc3s2)c1 | 13 | / | . | 8.8 | / | 2.1 | . | 9.9 | 16 | .
O=C(NC1CCCCCC1)c1cc2ccccc2oc1=O | 13 | . | 4.0 | 7.5 | . | 0.9 | . | . | 16 | .
C[C@@H]1CN([C@H](C)CO)C(=O)c2cccc(NC(=O)C3CCCCC3)c2O[C@@H]1CN(C)C(=O)Nc1ccc(F)cc1 | / | / | / | / | . | / | / | / | / | /
Cc1noc(C)c1NC(=O)N(C)C[C@H]1Oc2c(NC(=O)Nc3ccc(F)cc3)cccc2C(=O)N([C@H](C)CO)C[C@@H]1C | / | / | / | / | . | / | / | / | / | /
Cc1occc1C(=O)N/N=C/c1ccc(-c2ccccc2)cc1 | 19 | . | . | 7.9 | . | 1.1 | . | . | 21 | .
CC(C)n1cnc2cc(NCc3nc4ccccc4n3C)ccc21 | 14 | . | . | 6.7 | / | . | . | 6.1 | 11 | .
CN(C)S(=O)(=O)c1cccc(C(=O)Nc2ccc3c(c2)CCC3)c1 | 22 | . | . | 6.9 | . | . | . | 7.4 | 19 | .
O=C(Nc1ccc2c(c1)OCO2)c1ccc2c(c1)OCO2 | 14 | / | . | 7.3 | / | 2.1 | . | 9.3 | 15 | .
Clc1cccc(/C=N/Nc2ncnc3ccccc23)c1 | 13 | / | . | 11 | 53 | 1.8 | . | 7.1 | 18 | .
COCCN(Cc1nc(-c2ccc(-c3ccccc3)cc2)oc1C)C(C)C | 15 | . | . | 10 | 65 | 1.1 | . | 7.5 | 18 | .
O=C(Nc1ccc2c(c1)OCO2)N[C@H]1CC[C@@H](CCNC(=O)C2CCCCC2)O[C@@H]1CO | / | / | / | / | . | / | / | / | / | /
Cc1ccc(NC(=O)CSCc2ccco2)cc1 | 17 | . | . | 8.0 | . | 1.3 | . | . | 13 | .
